# Test results published in PubChem BioAssay (NCATS).
# “And” between values parts separate entries of the source, which are not always exact repeats. Equal entries are not always repeated. Records with an inconclusive call do not appear. Entries that show only a call come without a potency. Some structures have more than one record in an assay (separate samples or runs), and their calls can disagree. The source made the active and inactive calls. Unless noted, the call rests on the fitted dose curve; in most records, active means well fitted curve in the direction sought with a large enough effect; inconclusive means small, poorly fitted or top-dose-only effect, or another doubt; inactive means no such curve, though single readings can be large; an effect the other way counts as inactive or inconclusive.
# Key:
# [1] = molecular target: Cytochrome P450 2C9 (Homo sapiens) (UniProt P11712); assay: qHTS Assay for Inhibitors and Substrates of Cytochrome P450 2C9 (AID 883); further: nearly all actives have a fitted effect of over 60% in size; further: potency means the concentration at half of the fitted maximal effect
# Outline: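 CYP2C9 deoxyluciferin hydroxylation, 37C, 60 min with NADPH regeneration; 10nM enzyme, 100uM Luciferin-H (KM). Glo detection reagent stopped reaction; luminescence normalized to sulphaphenazole (57uM) full inhibition.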
# [2] = molecular target: Cytochrome P450 3A4 (Homo sapiens) (UniProt P08684); assay: qHTS Assay for Activators of Cytochrome P450 3A4 (AID 885); further: nearly all actives have a fitted effect of over 65% in size
# Outline: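 Signal was normalized against complete inhibition by 57 uM ketoconazole. The reaction used 20nM CYP3A4 with 25uM Luciferin-PPXE, 10-min compound preincubation and a 60-min NADPH-supported step at RT.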
# [3] = molecular target: Cytochrome P450 2D6 (Homo sapiens) (UniProt P10635); assay: qHTS Assay for Inhibitors and Substrates of Cytochrome P450 2D6 (AID 891); further: nearly all actives have a fitted effect of over 60% in size; further: potency means the concentration at half of the fitted maximal effect
# Outline: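 Human CYP2D6 (5 nM) with 30 uM Luciferin-ME EGE (at Km) in 100 mM KPO4, compound preincubated 10 min, then NADPH regeneration system for 60 min at room temperature. Luciferin read by luminescence; normalized to 1.43 uM quinidine.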
# [4] = molecular target: Cytochrome P450 2C19 (Homo sapiens) (UniProt P33261); assay: qHTS Assay for Inhibitors and Substrates of Cytochrome P450 2C19 (AID 899); further: nearly all actives have a fitted effect of over 60% in size; further: potency means the concentration at half of the fitted maximal effect
# Outline: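 In 50mM KPO4, the reaction held 5nM enzyme and KM-level (10uM) Luciferin-H EGE; it ran 60 min at 37C after NADPH regeneration and a 10 min compound preincubation. Luminescence values were scaled to 57uM ketoconazole as complete inhibition.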
# [5] = qHTS Assay for Identification of Small Molecule Agonists for Hypoxia Response Element Signaling Pathway (AID 914; active means well fitted activation curve with a large enough effect in the signal ratio, with a control signal flat, not every such curve was filed as active; the % refers to the signal ratio); settings: ME-180 (cervical carcinoma) HRE-bla reporter, beta-lactamase ratio, CoCl2, 17 h; stronger effect = higher value
# Outline: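 HRE-bla ME-180 cells with beta-lactamase reporter under hypoxia response element, compounds with EC50 CoCl2 for 17 hours at 37 C. CCF4 substrate, 460nm/530nm emission ratio gave %Activity; AC50 from titration series.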
# Sequence of Cytochrome P450 2C9 (Homo sapiens) (P11712 whole entry, looked up): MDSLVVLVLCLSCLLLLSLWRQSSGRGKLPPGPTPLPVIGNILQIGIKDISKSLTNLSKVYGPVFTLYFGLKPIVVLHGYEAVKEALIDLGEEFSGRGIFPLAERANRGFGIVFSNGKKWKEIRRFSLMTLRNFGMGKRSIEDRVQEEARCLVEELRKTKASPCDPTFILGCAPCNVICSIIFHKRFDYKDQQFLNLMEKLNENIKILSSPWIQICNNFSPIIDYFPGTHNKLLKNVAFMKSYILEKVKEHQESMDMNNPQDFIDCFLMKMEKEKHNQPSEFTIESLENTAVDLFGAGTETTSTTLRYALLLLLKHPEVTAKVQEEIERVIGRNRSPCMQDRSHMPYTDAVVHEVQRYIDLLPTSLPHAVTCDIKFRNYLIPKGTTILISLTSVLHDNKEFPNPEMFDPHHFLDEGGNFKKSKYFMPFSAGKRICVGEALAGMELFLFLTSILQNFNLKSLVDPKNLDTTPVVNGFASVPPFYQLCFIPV
# Sequence of Cytochrome P450 3A4 (Homo sapiens) (P08684 whole entry, looked up): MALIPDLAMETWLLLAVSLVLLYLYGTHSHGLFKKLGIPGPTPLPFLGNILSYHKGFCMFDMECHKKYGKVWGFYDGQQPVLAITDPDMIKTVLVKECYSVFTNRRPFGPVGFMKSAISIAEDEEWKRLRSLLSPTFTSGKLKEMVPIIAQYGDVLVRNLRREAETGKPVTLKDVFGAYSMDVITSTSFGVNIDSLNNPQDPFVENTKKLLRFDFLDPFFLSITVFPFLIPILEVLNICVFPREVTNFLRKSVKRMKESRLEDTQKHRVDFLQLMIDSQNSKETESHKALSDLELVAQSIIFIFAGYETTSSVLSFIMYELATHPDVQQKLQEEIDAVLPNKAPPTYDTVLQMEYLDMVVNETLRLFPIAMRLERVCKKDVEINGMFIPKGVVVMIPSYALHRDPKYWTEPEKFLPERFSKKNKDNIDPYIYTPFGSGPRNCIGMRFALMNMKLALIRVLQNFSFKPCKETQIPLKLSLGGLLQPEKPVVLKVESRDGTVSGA
# Sequence of Cytochrome P450 2C19 (Homo sapiens) (P33261 whole entry, looked up): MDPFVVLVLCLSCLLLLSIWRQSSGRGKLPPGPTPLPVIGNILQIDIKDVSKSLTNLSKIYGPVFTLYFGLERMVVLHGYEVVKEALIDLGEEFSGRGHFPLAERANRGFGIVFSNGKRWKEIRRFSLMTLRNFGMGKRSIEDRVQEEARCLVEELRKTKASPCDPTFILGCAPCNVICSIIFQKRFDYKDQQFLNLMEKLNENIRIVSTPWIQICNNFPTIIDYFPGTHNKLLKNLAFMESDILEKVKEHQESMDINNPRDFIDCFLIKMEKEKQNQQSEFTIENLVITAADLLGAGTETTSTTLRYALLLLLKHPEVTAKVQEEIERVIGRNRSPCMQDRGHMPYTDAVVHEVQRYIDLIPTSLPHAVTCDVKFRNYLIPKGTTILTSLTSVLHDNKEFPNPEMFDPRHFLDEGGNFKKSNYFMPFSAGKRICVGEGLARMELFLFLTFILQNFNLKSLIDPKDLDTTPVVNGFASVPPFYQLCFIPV
# Sequence of Cytochrome P450 2D6 (Homo sapiens) (P10635 whole entry, looked up): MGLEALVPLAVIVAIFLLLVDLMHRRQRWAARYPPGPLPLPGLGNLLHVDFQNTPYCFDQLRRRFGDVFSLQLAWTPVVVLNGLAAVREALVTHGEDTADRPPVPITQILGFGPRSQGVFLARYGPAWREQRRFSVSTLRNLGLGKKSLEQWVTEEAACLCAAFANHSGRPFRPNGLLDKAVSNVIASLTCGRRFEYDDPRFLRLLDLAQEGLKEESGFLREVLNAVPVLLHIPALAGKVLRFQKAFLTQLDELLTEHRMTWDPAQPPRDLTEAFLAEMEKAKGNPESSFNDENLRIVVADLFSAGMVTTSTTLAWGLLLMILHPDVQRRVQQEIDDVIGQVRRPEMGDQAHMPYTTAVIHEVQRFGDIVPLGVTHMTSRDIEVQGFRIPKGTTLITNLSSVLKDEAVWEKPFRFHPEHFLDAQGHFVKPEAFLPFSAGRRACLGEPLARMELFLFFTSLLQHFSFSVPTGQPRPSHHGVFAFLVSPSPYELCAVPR
SMILES,Potency [1],"activity change, positive = activation [2]",Potency [3],Potency [4],activation [5]
CC(C)=CCC/C(C)=C/C=C/C1=CC2(C)CC1(C)C(/C=C(\C)CCC=C(C)C)CC2=O (configuration not stated),inactive,-35% [at 11.4 µM] (inactive),inactive,inactive,
COC(=O)[C@@H]1CC[C@H](C)[C@@H](c2ccc(C)cc2)N1C(=O)c1ccc(/C=N\OC[C@@H](O)[C@H]2O[C@H]3OC(C)(C)O[C@H]3[C@@H]2O)cc1,2.51 µM (active),-58.3% [at 11.4 µM] (inactive),,0.631 µM (active),
COc1ccc(OC2C(O)COC2/C=C/C#Cc2ccccc2)cc1 (configuration not stated),inactive,-57.7% [at 11.4 µM] (inactive),inactive,inactive,
CC1Cc2c(COc3ccccc3)nc3c(c2CO1)CN(CCOc1ccccc1)CC3 (configuration not stated),inactive,-42% [at 11.4 µM] (inactive),inactive,inactive,
C=CCOC(=O)C(C(C)=O)C(NC(=O)OC)c1ccco1 (configuration not stated),inactive,-42.1% [at 11.4 µM] (inactive),inactive,inactive,
COc1cccc([C@@H]2Oc3ccc(Br)cc3C(=O)[C@H]2O)c1,2.51 µM (active),-74.4% [at 11.4 µM] (inactive),3.16 µM (active),3.16 µM (active),
CC1Cc2c(-c3ccccc3)nc3c(c2CO1)CN(CCOc1ccccc1)CC3 (configuration not stated),inactive,-39% [at 11.4 µM] (inactive),,inactive,
C/C=C/OC(=O)NC(c1cccc(C)c1)[C@@]1(C(=O)OCC)CCCC1=O (some centres not stated),inactive,-48.2% [at 11.4 µM] (inactive),inactive,1 µM (active),
C=CCC1(C)OC=Cc2nc3cc(Cl)c(Cl)cc3nc21 (configuration not stated),inactive,-59.2% [at 11.4 µM] (inactive),inactive,3.98 µM (active),
CCCCc1nc2c(c3c1CC(C)OC3)CN(CCOc1ccccc1)CC2 (configuration not stated),inactive,-59.6% [at 11.4 µM] (inactive),,inactive,
CCCCC#CC1C=CC(Oc2cc(OC)c(OC)c(OC)c2)C(CO)O1 (configuration not stated),inactive,-45% [at 11.4 µM] (inactive),inactive,inactive,
COC(C1CCCCC1)C(C)C(OCc1cccc(Br)c1)C(C)CO (configuration not stated),inactive,-47.3% [at 11.4 µM] (inactive),inactive,1.58 µM (active),
COc1ccc(O[C@H]2C=C[C@@H](c3ccccc3)O[C@H]2CO/N=C2/c3cc(OC)ccc3O[C@@H](c3cccc(OC)c3)[C@H]2O)cc1,3.16 µM (active),-100% [at 11.4 µM] (inactive),,0.501 µM (active),
CCOC(=O)[C@]1(C(NC(=O)OC)c2ccccc2)CCCC1=O (some centres not stated),inactive,-34% [at 11.4 µM] (inactive),inactive,1.26 µM (active),
C/C=C/C1Oc2ccc(OC)cc2N2C(=O)C(C)C(OCOC)C12 (configuration not stated),inactive,-50.7% [at 11.4 µM] (inactive),inactive,inactive,
C=C(C)C(O)/C=C/C=C/c1ccccc1 (configuration not stated),inactive,-32.8% [at 11.4 µM] (inactive),inactive,inactive,
COc1ccccc1/C=C/C1=CC2(C)CC1(C)C(c1ccccc1OC)CC2=O (configuration not stated),3.98 µM (active),-56.9% [at 11.4 µM] (inactive),inactive,3.16 µM (active),
COC(=O)C(C(=O)OC)C1O[C@@]23COCCC2(C)C3c2ccccc21 (some centres not stated),inactive,-34.9% [at 11.4 µM] (inactive),inactive,inactive,
CCN1C(C)=C(C(=O)OC)C(c2ccccc2)N2C(=O)[C@](O)(C(=O)OC)CC(C#N)=C12 (some centres not stated),inactive,-38.3% [at 11.4 µM] (inactive),inactive,inactive,
COC(=O)NC(/C=C/c1ccccc1)[C@]1(C(C)=O)CCCC1=O (some centres not stated),inactive,-41.6% [at 11.4 µM] (inactive),inactive,inactive,
O=C1CCC[C@@H](C(C(=O)OCc2ccccc2)C(=O)OCc2ccccc2)C1,3.16 µM (active),-39.2% [at 11.4 µM] (inactive),,,-22.4% (inactive)
OCC1OC(C#Cc2ccccc2)C=CC1O (configuration not stated),inactive,-40.9% [at 11.4 µM] (inactive) and -46.3% [at 11.4 µM] (inactive) and -31.2% [at 11.4 µM] (inactive),inactive,inactive and 631 nM (active),
C=C(C)C(O)/C=C/CCCCCCC (configuration not stated),inactive,-33.5% [at 11.4 µM] (inactive),inactive,inactive,
